BCLXL inh – inhibitors of human Bcl-xL, primary screen, biochemical, fluorescence polarization, HTS. Bcl-2-like protein 1 (Homo sapiens), Q07817. GST-Bcl-xL / FITC-Bim BH3 peptide fluorescence polarization. inhibition, % at 10.9 µM. 320,000 tested, 0.7% active;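 active = inhibition above the mean of all tested compounds plus 3 SD, cutoff set per campaign, cut at about 30% in these data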;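 also: inhibitors lower millipolarization by displacing the labeled peptide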
Target sequence (Q07817 whole entry, looked up): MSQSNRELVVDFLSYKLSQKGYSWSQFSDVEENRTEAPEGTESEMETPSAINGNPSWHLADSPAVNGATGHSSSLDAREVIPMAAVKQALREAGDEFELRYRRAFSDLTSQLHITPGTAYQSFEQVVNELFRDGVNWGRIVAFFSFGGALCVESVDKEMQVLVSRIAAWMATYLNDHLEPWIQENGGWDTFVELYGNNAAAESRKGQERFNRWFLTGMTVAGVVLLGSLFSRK
MCL1 BIM primary – inhibitors of MCL1 binding to BIM-BH3, primary screen, biochemical, fluorescence polarization | 320,000 tested, 0.68% active | AID 2057, 2009 | inhibition, % at 10.9 µM | GST-MCL1 / FITC-Bim-BH3 fluorescence polarization;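 active = inhibition above the mean inhibition of all tested compounds plus 3 SD, set per campaign, cut at about 40% in these data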;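 also: higher means more loss of mP so more displacement of Bim peptide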
Target sequence (Q07820 whole entry, looked up): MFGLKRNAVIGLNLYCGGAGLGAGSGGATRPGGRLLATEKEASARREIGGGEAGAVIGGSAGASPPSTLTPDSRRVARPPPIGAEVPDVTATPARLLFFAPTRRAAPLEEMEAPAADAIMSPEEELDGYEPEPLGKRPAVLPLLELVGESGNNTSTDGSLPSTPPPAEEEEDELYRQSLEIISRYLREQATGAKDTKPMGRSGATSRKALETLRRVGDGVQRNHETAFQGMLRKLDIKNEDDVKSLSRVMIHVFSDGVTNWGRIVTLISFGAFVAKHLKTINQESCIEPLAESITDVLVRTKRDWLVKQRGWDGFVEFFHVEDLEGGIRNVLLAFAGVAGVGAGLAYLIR
MEX-5 binding – MEX-5 zinc finger RNA-binding disruptors – biochemical, C. elegans, fluorescence polarization, MLPCN library, primary screen; Zinc finger protein mex-5 (Caenorhabditis elegans), Q9XUB2; MEX-5/FITC-TCR2 RNA binding; stronger effect = lower value; 300,000 tested, 0.38% active; activity score (negative = inhibition of binding), % at 10 µM;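 active = inhibition past about -25% in most replicates, and total fluorescence under double the plate's negative control median, limit read from the data; inconclusive = replicates evenly split on the limit, or fluorescence at least double controls; inactive = too little inhibition in most replicates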
GLD-1 TGE inh – GLD-1/TGE RNA complex disruptors, primary screen, biochemical, fluorescence polarization | 320,000 tested, 0.44% active | Female germline-specific tumor suppressor gld-1 (Caenorhabditis elegans), Q17339 | inhibition, % at 5.96 µM | purified GLD-1 + fluorescein TGE RNA;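 active = percent inhibition above a per-plate cutoff, the plate mean of test compounds plus 3 SD, cut at about 30% in these data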
EBV gp42 block – Epstein-Barr virus gp42 inhibitors, primary screen, biochemical, uHTS, fluorescence polarization | 220,000 tested, 0.42% active | AID 1085, 2008 | inhibition, % (tested at 21.74 µM) | Glycoprotein 42 (Epstein-Barr virus (strain AG876)), Q1HVG2 | Fluorescence polarization binding assay, mP read-out; in the data active = inhibition above about 50%
BCLXL inh confirm – Bcl-xL inhibitors blocking Bim BH3 binding, confirmation, counter-screen for MCL1 inhibitor project, biochemical, fluorescence polarization. GST-Bcl-xL / FITC-Bim BH3 peptide FP binding. shares compounds with MCL1 BIM primary. 1,700 tested, 54% active. inhibition, % at 10.9 µM;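 active = inhibition above a cutoff equal to the mean inhibition of all tested compounds plus 3 SD, cut at about 30% in these data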
MCL1 inh confirm – inhibitors of MCL1 binding to BIM-BH3, confirmation, biochemical, fluorescence polarization, triplicate. shares compounds with MCL1 BIM primary. GST-MCL1 / FITC-Bim-BH3 fluorescence polarization. inhibition, % at 10.9 µM. 1,700 tested, 61% active. AID 2168, 2009;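 active = inhibition above the average of all tested compounds plus 3 SD, cut at about 40% in these data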
GLD1 RNA confirm – GLD-1/TGE RNA binding inhibitors, retest, confirmation, biochemical, fluorescence polarization, triplicate; inhibition, % at 5.96 µM; GLD-1/FL-TGE RNA fluorescence polarization; 550 tested, 10% active; shares compounds with GLD-1 TGE inh;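 active = average inhibition across triplicates above the hit cutoff set in the primary screen, cut at about 32% in these data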
A number is an active result; - = inactive; ? = inconclusive; . = not tested or not shown. Compounds with a hit are over-represented: about 1.3% of the library has one in this group of screens.

SMILES | BCLXL inh | MCL1 BIM primary | MEX-5 binding | GLD-1 TGE inh | EBV gp42 block | BCLXL inh confirm | MCL1 inh confirm | GLD1 RNA confirm
COC(=O)c1c(NC(=O)CSc2ncn[nH]2)sc(C)c1C | 56 | 71 | - | 32 | . | - | - | -
COc1ccc(NC(=O)c2ccc(-c3ccc(C(C)=O)cc3)o2)cn1 | 69 | 60 | . | 57 | . | 55 | 65 | 45
Oc1ccccc1C=Nc1cccc2ccccc12 | - | - | - | - | . | . | . | .
Cn1c(N)c(C(=O)CSc2nnc(C3CC3)n2-c2ccccc2)c(=O)[nH]c1=O | . | . | . | - | . | . | . | .
COC(=O)c1ccc(N2CCOCC2)c(NC(=O)c2cccnc2)c1 | - | - | - | - | . | . | . | .
NC(=O)c1sc2nc3c(c(-c4ccco4)c2c1N)CCC3 | - | - | - | - | - | . | . | .
O=c1[nH]c(Nc2ccc(F)cc2)cc2ccccc12 | 54.3 | 66.3 | - | 66.1 | - | - | - | -
Cc1ccc(-c2nc3s/c(=C\c4ccco4)c(=O)n3n2)cc1 | - | - | - | - | - | . | . | .
O=C1c2ccccc2C(=O)c2c(NCc3cccnc3)cccc21 | - | - | - | - | - | . | . | .
Cc1ccc2nc(NC(=O)CSc3nc(=O)n(CCN(C)C)c4c3CCCC4)sc2c1 | - | - | - | - | . | . | . | .
Cc1cc(C)nc(SCc2ccc(F)cc2)n1 | - | - | - | - | - | . | . | .
Cc1nc(SCC(=O)Nc2c(C)n(C)n(-c3ccccc3)c2=O)[nH]c(=O)c1Cc1ccccc1 | 55.2 | 70.7 | - | 47.4 | - | - | - | -
COC(=O)c1ccccc1S(=O)(=O)N1CCC(C(=O)NC2CCCCC2)CC1 | - | - | . | - | . | . | . | .
C/C(=N\NC(=O)c1ccccc1NC(=O)c1ccc(Cl)cc1)c1ccncc1 | - | - | - | - | - | . | . | .
Cc1ccc(-n2c(C)nc3c(cnn3-c3ccc(C)c(C)c3)c2=O)cc1C | 75.6 | 78.9 | - | 75.4 | - | - | - | -
COC(=O)CCCC1=CC2=C(c3ccccc3)C(=O)C(C)(OC(=O)C3CCCC3)C(=O)C2=CN1Cc1ccco1 (centres undefined) | - | - | - | - | - | . | . | .
CCc1ccc(NC(=O)C2CCN(S(=O)(=O)c3cnc[nH]3)CC2)cc1 | - | - | - | - | . | . | . | .
O=C1CCCC2=C1Sc1ccc(Cl)cc1N2 | 69 | 77 | ? | 50 | 54 | 64 | 74 | -
Cc1cc(C)c(S(=O)(=O)N2CCCCC2C(=O)O)c(C)c1 (centres undefined) | - | - | - | - | - | . | . | .
Nc1c(O)ccc2c1C(=O)c1ccccc1C2=O | 105.4 | 105.1 | -39.4 | 72.4 | 145.7 | 111.3 | 127.2 | 53.4
CNc1nc2cc([N+](=O)[O-])c([N+](=O)[O-])cc2nc1NC | 89.6 | 98.2 | - | 98.3 | - | - | - | -
COc1ccc2c(c1)c(=O)c(C(=O)c1ccc(F)cc1)cn2CC(=O)Nc1ccc(F)cc1 | 75 | 71 | - | 69 | - | - | - | -
COc1ccc(NS(=O)(=O)c2csc(C(=O)N3CCCC3)c2)c(OC)c1 | - | - | - | - | . | . | . | .
CCOC(=O)C(=O)N1CCC(C(=O)OC)CC1 | - | - | - | - | - | . | . | .
CC(=O)Nc1ccccc1-c1ccc(C)o1 | - | - | - | - | - | . | . | .
SMILES | BCLXL inh | MCL1 BIM primary | MEX-5 binding | GLD-1 TGE inh | EBV gp42 block | BCLXL inh confirm | MCL1 inh confirm | GLD1 RNA confirm
Cc1cc2cc(CNC(=O)c3ccc(Br)o3)ccc2[nH]1 | 54.6 | 68.9 | - | 41.3 | - | 56.7 | 74.6 | -
Cc1noc(C)c1COc1cccc(C(=O)Nc2ccccc2N2CCOCC2)c1 | - | - | - | - | - | . | . | .
CCCOc1ccc(C2C3=C(CCCC3=O)N(CC(=O)O)C3=C2C(=O)CCC3)cc1OCC | 81.2 | 100.9 | - | 32.6 | . | - | - | -
COCCCNC(=O)c1c(N)n(-c2ccc3c(c2)OCO3)c2nc3ccccc3nc12 | 48 | 58 | - | 49 | . | - | - | -
Nc1cccc2c1C(=O)N(c1ccccc1)C2=O | 69.0 | 80.1 | -25.8 | 70.5 | . | 64.6 | 78.8 | 67.2
O=C1C=C(O)c2cccc3cccc1c23 | 71 | 86 | - | 36 | . | 67 | 86 | 57
COCCN1CN(S(=O)(=O)c2ccccc2)c2nc3ccccc3nc21 | 62 | 55 | - | 59 | - | 31 | 43 | -
Cc1cc2c(c(CO)c1CCO)C(=O)[C@@H](C)[C@@H]2O | . | . | . | - | . | . | . | .
CC(OC(=O)/C(C#N)=C/c1ccc(N(C)C)cc1)C(=O)N(C)c1ccccc1 (centres undefined) | - | - | - | - | . | . | . | .
COc1cc(NS(=O)(=O)c2ccc(C)cc2)c2ncccc2c1 | - | - | - | - | - | . | . | .
CCOC(=O)C1=C(C)OC(N)=C(C#N)C1c1cc2c(cc1[N+](=O)[O-])OCO2 (centres undefined) | 36 | 44 | - | 38 | - | 49 | 73 | -
Cc1cccc2cc3c(N)c(C(=O)Nc4ccc(N5CCOCC5)cc4)sc3nc12 | - | - | ? | - | - | . | . | .
Cc1cc(O)c2c(c1)C(=O)c1cccc(O)c1C2=O | . | . | . | . | - | . | . | .
CNC(=O)COC(=O)c1cc(-c2ccco2)nc2ccccc12 | 95.9 | 121.2 | - | 57.1 | - | 37.9 | 75.5 | -
Cc1cccc(-n2c(O)c(C=Nc3cccc(O)c3)c3ccccc3c2=O)n1 | - | - | - | - | - | . | . | .
COc1ccc2[nH]c(C)c(CCN(Cc3cccs3)C(=S)Nc3ccccc3)c2c1 | 79 | 88 | - | 46 | - | 38 | 59 | -
CC1(COS(N)(=O)=O)CCCCC1 | - | - | - | - | . | . | . | .
CC1=C(C#N)c2nc(N)c(C#N)c(C)c2/C1=C\c1ccc(C)cc1 | - | - | - | - | - | . | . | .
